PubChem BioAssay (NCI)
About 83,000 compounds went through this panel and 20% of them were active in at least one assay; those are over-represented in the sample as a whole.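 Growth was measured after 48 h exposure to one concentration of compound in 96-well plates. Values under 10 count as active.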 Values without a mark were called inactive. Activity calls are given as the source filed them.

Assays:
Test in all cases: NCI-60 one-dose screen, 48 h (100 = growth as untreated, 0 = no growth, -100 = all killed)
Details in all cases: 10 µM unless noted
NCI-H226 lung = tested on: NCI-H226 lung
NCI-H322M lung = tested on: NCI-H322M lung
HOP-62 NSCLC = tested on: HOP-62 NSCLC
NCI-H460 lung = tested on: NCI-H460 lung
HOP-92 NSCLC = tested on: HOP-92 NSCLC
NCI-H522 lung = tested on: NCI-H522 lung
A549/ATCC NSCLC = tested on: A549/ATCC NSCLC
786-0 renal = tested on: 786-0 renal
COLO 205 colon = tested on: COLO 205 colon
DU-145 prostate = tested on: DU-145 prostate
K-562 leukemia = tested on: K-562 leukemia
MDA-MB-231 breast = tested on: MDA-MB-231 breast
RXF 393 renal = tested on: RXF 393 renal
SF-268 CNS = tested on: SF-268 CNS
SF-295 CNS = tested on: SF-295 CNS
SF-539 CNS = tested on: SF-539 CNS
UACC-257 melanoma = tested on: UACC-257 melanoma
MALME-3M melanoma = tested on: MALME-3M melanoma
M14 melanoma = tested on: M14 melanoma

Row | SMILES | growth (NCI-H226 lung) | growth (NCI-H322M lung) | growth (HOP-62 NSCLC) [%] | growth (NCI-H460 lung) | growth (HOP-92 NSCLC) | growth (NCI-H522 lung) | growth (A549/ATCC NSCLC) [%] | growth (786-0 renal) | growth (COLO 205 colon) [%] | growth (DU-145 prostate) [%] | growth (K-562 leukemia) | growth (MDA-MB-231 breast) | growth (RXF 393 renal) | growth (SF-268 CNS) [%] | growth (SF-295 CNS) [%] | growth (SF-539 CNS) | growth (UACC-257 melanoma) [%] | growth (MALME-3M melanoma) [%] | growth (M14 melanoma) [%]
1 | C[C@]12CCC(=O)C[C@H]1CC[C@@H]1[C@@H]2CC[C@@]2(C)[C@H]1CC[C@]2(O)C(=O)CO | 94.2% | 103% | 105 | 107% | 93.2% | 89.4% | 122 | 105% | 100 | 108 | 114% | 99.6% | 108% | 96 | 113 | 103% | 129 | – | –
2 | N[C@H]1CCC[C@@H]1NCCCCN1C(=O)c2cccc3cccc(c23)C1=O | 83.8% | 54.9% | 76.2 | 39.4% | 51.4% | 57.1% | 53.3 | 54.8% | – | 43.4 | 65.9% | 52.4% | 63.9% | 48.1 | 71.9 | 29.7% | 104 | 104 | 53.1
3 | O=C1N/C(=N/O)S/C1=C/c1cn(-c2ccccc2)nc1-c1ccccc1 | 91.9% | 87.3% | 98 | 104% | 107% | 95.6% | 93.6 | 83.7% | – | 102 | 94.2% | 85.8% | 95.6% | 97.7 | 107 | 110% | 113 | 141 | 105
4 | C=CCN1C(=O)[C@]2(SC1=S)[C@H](c1cccc(Cl)c1)CN(C)[C@]21C(=O)NC2C=CC(Cl)=C[C@H]21 (stereo partly drawn) | 43.4% | 87.2% | 63.9 | 55.3% | -6.48% (active) | 41.3% | 41.9 | 24.8% | – | 48.8 | 22.9% | 26.8% | 35.4% | 52.9 | 32.1 | 81.1% | 26.5 | 35.7 | 29.9
5 | Cc1c(Cl)cccc1NS(=O)(=O)c1ccccc1 | 93.1% | 110% | 112 | 112% | 89.2% | 98.4% | 104 | 106% | – | 143 | – | 102% | 95.3% | 104 | 95.2 | 102% | 95.1 | 124 | 105
6 | COc1cc(-c2ccc(N=Nc3c(O)c(C(=O)Nc4ccccc4OC)cc4ccccc34)c(OC)c2)ccc1N=Nc1c(O)c(C(=O)Nc2ccccc2OC)cc2ccccc12 | 94.1% | – | 80.6 | 99.6% | 77.6% | 90.4% | 95.6 | 87.2% | – | – | 90.6% | 76.2% | 93.1% | 87.5 | 95.1 | 103% | 109 | 90.6 | 90.7
7 | CS(=O)(=O)c1ccc(-c2[nH]c3ccc(F)cc3c2/C=N/NC(N)=S)cc1 | 63.1% | 48.8% | 34.2 | 3.52% (active) | 55.8% | 5.14% (active) | 18.4 | 40.3% | – | 22.1 | 6.76% (active) | 13.7% | 1.16% (active) | 39.8 | 13.9 | -21.2% (active) | 63.3 | 55.9 | 11.6
8 | COc1ccc(-c2nc3ccccn3c2/C=C/C(=O)c2cc(OC)c(OC)c(OC)c2)cc1 | 71.7% | 73.2% | 70.8 | 34.4% | 22.7% | 26.7% | 55.8 | 63.1% | – | 58.1 | 49.8% | 42.1% | 43.9% | 38.2 | 123 | 8.84% (active) | 55.3 | 43.3 | –
9 | COc1ccc(/C=C2\COc3ccc(O)cc3C2=O)c(OC)c1 | 104% | 86.5% | 56.3 | 40.6% | 79.5% | 39.1% | 51.6 | 91.2% | 108 | 65.8 | 12.4% | 60.9% | – | 70.2 | 80.1 | 57.5% | 74.8 | 60.9 | –
10 | C=C(C)C1CCC(=C)C2CCC3(C)OC12/C=C(/COC(C)=O)CCC3O (stereo not drawn) | 102% | 97.9% | 103 | 104% | 60.6% | 93.3% | 74.2 | 106% | – | 100 | 88.6% | 105% | 98.4% | 105 | – | 104% | 37.9 | 137 | 109
11 | CCCc1nc2ccccn2c1Nc1ccc(C(=O)NO)cc1 | 92.6% | – | 90.4 | 85.9% | 103% | 64.9% | 97.1 | 95.5% | – | 88.3 | 89.5% | 111% | 96% | 94.2 | 93.8 | 99.3% | 76.1 | 86.7 | 89.6
12 | CNCCNc1nc2ccccc2c2c(=O)c3cc(F)ccc3oc12 | 68% | 43.8% | 44.2 | 55.8% | 33.3% | 58% | 50.8 | 53.1% | – | 48.6 | 56% | 39.2% | 59.2% | 58.2 | 75.4 | 58.9% | 99.4 | 86.3 | 86.8
13 | N#C/C(=C\c1ccc(Br)cc1)n1nnc2ccccc21 | -23.9% (active) | -12.2% (active) | 17.9 | -23.2% (active) | -15% (active) | -6.64% (active) | 18.1 | 5.88% (active) | – | 14.5 | 14.5% | 0.304% (active) | -15.4% (active) | 23.9 | 16.1 | -3.55% (active) | 13.4 | 24.1 | 10.7
14 | COc1ccc(C(=O)/C=C/C23c4ccccc4C(c4ccccc42)C2C(=O)NC(=O)C23)cc1 (stereo not drawn) | 99.7% | 92.4% | 96.4 | 96.2% | 103% | 87% | 90.7 | 103% | – | 97.4 | 86.3% | 94.9% | 95.9% | 90.5 | 106 | 89.9% | 89.4 | 98 | 105
15 | CS(=O)(=O)c1ccc(-c2nc3cc(Cl)ccc3n2CC(=O)NO)cc1 | 88.7% | 98.6% | 97.1 | 101% | 98% | 86.3% | 94.1 | 99.5% | – | 101 | 95.7% | 93.8% | 94.9% | 89.2 | 98 | 101% | 102 | 108 | 93.6
16 | Nc1ccc(CCCCc2ccccc2)c(Cl)c1 | 96.8% | 85% | 105 | 102% | 53.1% | 71.1% | 81.2 | 88.9% | – | 103 | 90.1% | 91.2% | 90.3% | 83 | 104 | 91.2% | 89 | 106 | 103
17 | CN(C)c1ccc2cc(-c3ccc(Cl)c(Cl)c3)c(N)nc2c1 | 42.3% | 54.6% | 66.2 | 27.6% | 28% | 22% | 32.9 | 55.4% | – | 56.2 | 12.1% | 63.1% | 63% | 50.1 | 11.9 | 48.5% | 21.3 | 29.8 | 25.5
